Experimental findings from PubChem BioAssay (NCATS) are described below.

Structures are written as SMILES. Values joined by “and” are separate entries in the source; they are usually repeats but may differ in a detail not shown here. Equal values may be shown once. Values without a mark were called inactive. Inconclusive results are not listed. Active and inactive are the calls of the source. Unless noted, the call rests on the fitted dose curve; in most records, active means well fitted curve in the direction sought with a large enough effect; inconclusive means small, poorly fitted or top-dose-only effect, or another doubt; inactive means no such curve, though single readings can be large; an effect the other way counts as inactive or inconclusive. Where only a bound is given, the exact number is not on record here.

Test [1] can be described thus: Cell Viability - MRC5 (AID 434; calls by dose curve;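 further: potency means the concentration at half of the fitted maximal effect; cells exposed to compound for 40 hours at 37 °C; potency reflects cytotoxicity seen as loss of intracellular ATP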). The conditions noted are these: MRC5 lung fibroblast viability, qHTS. In a few lines: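 qHTS cytotoxicity in human lung fibroblast MRC5 cells; 40 hr treatment, 37 °C; cellular ATP by luciferase luminescence; DMSO = 0%, 100 uM tamoxifen = 100% inhibition; Hill-fit AC50.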
For orientation: In qHTS, concentration-response curves come from the screen itself.

Test [2] can be described thus: Cell Viability - HUV-EC-C (AID 542).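 Further: cells exposed to compound for 40 hours; on the % scale 0 is the no-effect control and ±100 the full control effect; nearly all actives have a fitted effect of over 35% in size.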 Particulars: HUV-EC-C endothelial cell viability, qHTS; series mostly up to 92.2 µM. In a few lines:
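Decrease in cellular ATP, quantified by luciferase luminescence, reflects toxicity in normal human vascular endothelial HUV-EC-C cells given compound for 40 hr in complete culture medium. Values are AC50s from concentration-response curves.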

The nature of test [3]: Cellular Toxicity (caspase-3) HepG2 (AID 654).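 Further: cells exposed to compound for 16 hours before reading.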 The conditions noted are these: HepG2 caspase-3 activation, luminescence; series mostly up to 92.2 µM. In a few lines:
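qHTS, HepG2, 1500 cells/well, complete medium; cpd 16 h 37 °C; Caspase-Glo 3/7, 20 min RT; lum. Norm: DMSO vs 100 uM tamoxifen; AC50 Hill fit.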

The nature of test [4]: Cellular Toxicity (caspase-3) HUV-EC-C (AID 656). The conditions noted are these: HUV-EC-C cells, caspase-3 activation (apoptosis); series mostly up to 92.2 µM. Summed up:
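HUV-EC-C endothelial cells, 1000/well, were pre-incubated 5 hr at 37°C, then exposed to compounds for 16 hr at 37°C. Caspase-Glo 3/7 luminescence was read after 20 min at room temperature. AC50 came from Hill fits, normalized to DMSO and 100 uM tamoxifen.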

The nature of test [5]: Cellular Toxicity (caspase-3) SHSY5Y (AID 657). The conditions noted are these: SH-SY5Y caspase-3 activation; series mostly up to 91.7 µM. Summed up: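 SH-SY5Y human neuroblastoma cells (1500/well) were treated with compounds for 16 h at 37 °C, then Caspase-Glo 3/7 luminescence was read after 1 h at room temperature. Data normalized to DMSO and 10 uM staurosporine; AC50 from Hill fits.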

Test [6] in a line: Cellular Toxicity (caspase-3) BJ (AID 658). The conditions noted are these: BJ fibroblasts, luminescence; Potency: caspase-3 activation; series mostly up to 91.7 µM. In a few lines: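 Readout: Caspase-Glo 3/7 luminescence increase in BJ cells after 16 hr treatment at 37 °C. Staurosporine and tamoxifen served as positive controls; AC50 values came from Hill modelling of data normalized to DMSO and 10 uM staurosporine.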

Test [7] in a line: Cellular Toxicity (caspase-3) MRC-5 (AID 659). The conditions noted are these: MRC-5 cells, luminescence, normalized: DMSO 0%, 10 µM staurosporine 100%; series mostly up to 91.7 µM. In a few lines:
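Concentration-dependent caspase 3/7 activation is measured in human normal lung fibroblasts (MRC-5) following 16-hour treatment. AC50 values come from standard Hill-equation modeling of luminescence normalized to DMSO and 10 uM staurosporine.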

A short description of test [8]: Cellular Toxicity (caspase-3) Mesangial (AID 660).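 Further: combined caspase 3 and 7 activity read by Caspase-Glo luminescence; cells exposed to compound for 16 h before the caspase read.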 The conditions noted are these: mesangial cells, normalized: DMSO 0%, 100 µM tamoxifen 100%; series mostly up to 91.7 µM. In a few lines:
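Concentration-response qHTS: compound-induced rise in caspase 3/7 luminescence in human mesangial cells after 16 h, normalized to DMSO and 100 uM tamoxifen controls.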

A short description of test [9]: Cellular Toxicity (caspase-3) H-4-II-E (AID 663).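 Further: cells exposed to compound for 16 hr before readout.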 The conditions noted are these: H-4-II-E rat hepatoma; Potency: caspase-3 activation; series mostly up to 92.2 µM. In a few lines:
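Apoptosis induction is scored as increased luminescence from caspase 3/7 substrate cleavage in rat hepatoma H-4-II-E cells exposed to compound for 16 hr. Activity is scaled between DMSO and 100 uM tamoxifen.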

Test [10] can be described thus: Cellular Toxicity (caspase-3) Hek293 (AID 664).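 Further: cells exposed to compound for 16 h at 37 °C before readout.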 The conditions noted are these: HEK293 caspase-3 activation, DMSO = 0%, 100 µM tamoxifen = 100%; at 92.2 µM (top of the series). Summed up:
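Activation of caspase-3/7 is measured as increased luminescence from cleaved peptide-aminoluciferin substrate in HEK293 cells treated 16 hours at 37 °C. AC50 values come from Hill-equation fits of concentration-response data.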

Test [11] in a line: Cellular Toxicity (caspase-3) N2a (AID 665).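 Further: compound exposure lasted 16 h at 37 °C before readout.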 Particulars: N2a cells, luminescence, normalized: DMSO 0%, 10 µM staurosporine 100%; series mostly up to 92.2 µM. Summed up: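 Plated mouse neuroblastoma N2a cells received titrated compounds for 16 h in complete medium. Caspase activity was then detected with a peptide-aminoluciferin luminescent reagent.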
Test [12] in a line: Cellular Toxicity (caspase-3) NIH 3T3 (AID 666).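 Further: caspase signal read after 16 h compound exposure; 0% = DMSO basal and 100% = 100 µM tamoxifen stimulation.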 Particulars: NIH 3T3 caspase-3 activation, apoptosis/toxicity, 0% DMSO, 100% is 100 µM tamoxifen; series mostly up to 92.2 µM. In a few lines: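 Concentration-response qHTS in NIH 3T3 mouse fibroblasts scores caspase-3/7 activation as rising luminescence after 16 hr compound exposure. Signals are scaled between DMSO-only and 100 uM tamoxifen.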

Test [13] in a line: Cellular Toxicity (caspase-3) Renal Proximal Tubule (AID 667).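 Further: cells exposed to compound for 16 hours at 37 °C before detection.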 The conditions noted are these: renal proximal tubule cells, primary cells freshly taken from rat; Potency: caspase-3 activation; series mostly up to 91.7 µM. In a few lines: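 Primary rat proximal tubule cells, 1000/well, 5 h plating at 37 °C, then compound 16 h at 37 °C. Caspase-Glo 3/7 reagent, 1 h RT, luminescence. Normalized to DMSO (basal) and 10 uM staurosporine (100%); Hill-fit AC50.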

The nature of test [14]: MultiTox-Fluor Cytotoxicity Assay - LYMP1-003 - Live Cells (AID 962). Further: potency means the concentration at half of the fitted maximal effect. The conditions noted are these: LYMP1-003 lymphoblastoid cells, MultiTox-Fluor live-cell protease fluorescence; series mostly up to 92.2 µM. In a few lines: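 Cells plated at 2500 per well and incubated 5 hr; compounds added and incubated 16 hr at 37 C; MultiTox-Fluor reagent added for 60 min at room temperature; fluorescence of liberated AFC measured at 405/510 nm.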

Test [15] can be described thus: Cell Viability - LYMP2-003 (AID 965).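 Further: cells exposed to compounds for 24 h before reading; nearly all actives have a fitted effect of over 50% in size.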 Further: potency means the concentration at half of the fitted maximal effect. Particulars: LYMP2-003 lymphoblastoid cell viability; series mostly up to 92.2 µM. Summed up: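 Human lymphoblastoid cells (2500/well) were pre-incubated 5 hr at 37 C, then exposed to compounds over a concentration range for 24 hr at 37 C. Intracellular ATP was read by CellTiter-Glo luminescence; AC50 came from Hill-equation fits.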

The nature of test [16]: qHTS Assay for Identification of Small Molecule Inducers of Hypoxia Response (AID 2120; active means well fitted curve in the direction sought with a large enough effect in the signal ratio, with a control signal flat, not every such curve was filed as active; the % refers to the signal ratio; further: 0% is about no effect). Particulars: hypoxia response reporter cells, beta-lactamase ratio readout; series mostly up to 104 µM. In a few lines:
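Induction of beta-lactamase reporter activity was measured in CellSensor HRE-bla ME-180 cells after 17 h compound treatment at 37 degrees C, using CCF4 substrate and the 460nm/530nm emission ratio to derive AC50 values.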

Test [17] deals with Peroxisome proliferator-activated receptor alpha (Homo sapiens) (UniProt Q07869). Description: qHTS assay for small molecule agonists of the peroxisome proliferator-activated receptor alpha (PPARalpha) signaling pathway (AID 651778). Further: % of control where 0% means no effect. Particulars: PathHunter PPARalpha complementation, chemiluminescence, 6 h; max response: active compounds read high. In a few lines: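 Chemiluminescence from complemented enzyme reported PPARalpha activation in cells after 6 hr of compound treatment at 37 C. The detection reagent was incubated for 60 min at room temperature, and compounds were scored as agonists.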
Peroxisome proliferator-activated receptor alpha (Homo sapiens), sequence (Q07869 whole entry, looked up): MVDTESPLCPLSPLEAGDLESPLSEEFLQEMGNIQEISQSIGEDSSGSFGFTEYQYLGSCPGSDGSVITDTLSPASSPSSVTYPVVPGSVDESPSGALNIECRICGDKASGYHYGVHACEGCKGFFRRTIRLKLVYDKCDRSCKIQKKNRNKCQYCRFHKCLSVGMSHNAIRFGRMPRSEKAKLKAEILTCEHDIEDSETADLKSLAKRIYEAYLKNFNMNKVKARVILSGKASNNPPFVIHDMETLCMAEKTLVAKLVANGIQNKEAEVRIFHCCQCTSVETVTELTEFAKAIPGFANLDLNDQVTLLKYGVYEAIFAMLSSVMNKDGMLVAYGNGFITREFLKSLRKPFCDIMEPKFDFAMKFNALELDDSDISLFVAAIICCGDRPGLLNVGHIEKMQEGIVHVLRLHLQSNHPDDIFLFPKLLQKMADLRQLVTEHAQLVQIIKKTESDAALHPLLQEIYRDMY

Test [18] is described as follows: qHTS assay for small molecule agonists of the antioxidant response element (ARE) signaling pathway measured by Nrf2-dependant transcriptional activity - cell viability counter screen (AID 720653; active means well fitted curve in the direction sought with a large enough effect in the repeat runs; an effect the other way counts as inactive or inconclusive; further: on the % scale 0 is the no-effect control and ±100 the full control effect). The conditions noted are these: ARE-bla HepG2 viability, CellTiter-Glo ATP luminescence, 16 h; max response: active compounds read low. Summed up: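 Cytotoxicity counter screen: intracellular ATP quantified by CellTiter-Glo luminescence in the same ARE-bla HepG2 plates, after 16 h compound exposure and a 2 h beta-lactamase substrate step.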

Test [19] in a line: qHTS assay for cell viability of HEK293 cells (AID 743288). Further: nearly all actives have a fitted effect of over 50% in size. Further: potency means the concentration at half of the fitted maximal effect. On max response: on the % scale 0 is the no-effect control and ±100 the full control effect. Particulars: ATP luminescence (CellTiter-Glo), 18 h; max response: active compounds read low. In a few lines: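 Parental HEK293 cells were seeded at 2,000 cells/well, rested at least 5 h at 37 C, then exposed to compounds in DMSO for 18 h at 37 C. Viability was read as ATP-dependent luciferase luminescence after 30 min at room temperature.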

Test [20] is described as follows: qHTS assay for cell viability of the p53RE-bla HCT-116 cell line (AID 743292). Further: on the % scale 0 is the no-effect control and ±100 the full control effect; nearly all actives have a fitted effect of over 55% in size. Particulars: p53RE-bla HCT-116 viability, ATP luminescence, 16 h; series mostly up to 95 µM. Summed up: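 Viability of compound-treated p53RE-bla HCT-116 cells is taken from ATP-dependent luciferase luminescence. Treatment lasts 16 h at 37 C after a 5 h settling period; detection follows 30 min at room temperature.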

As to `O=C1c2ccccc2C(=O)C1(O)O`, the Potency in [1] was 44.8 µM (active); in test [15] it was 50.1 µM (active). Besides, the Potency result in test [2], in test [3], in test [4], in [5], in test [6] and in [9] was “inactive” throughout. Besides, the Potency result in test [13], in test [14], in test [16] and in test [20] was “inactive” throughout. Also, the compound was called inactive in test [7], in test [8], in test [11] and in test [12]. For the same compound, in test [10], the caspase-3 activation was 0.893%. Moreover, the figures for the max response in [17], in test [18] and in [19] were 0.0449%, -29.9% and -12.1%, respectively.
In the case of `CC(C)(C)C(=O)C1C(=O)c2ccccc2C1=O`, the Potency in [1] was > 92 µM. Also, the Potency result in test [2], in [3], in [4], in [5], in [6] and in test [9] was “inactive” in each case. Besides, the Potency entry in test [13], in [14], in [15], in test [16] and in [20] was “inactive” each time. Besides, the compound was classed as inactive in test [7], in [8], in test [11] and in test [12]. For the same compound, in test [10], the caspase-3 activation is -1.93%. Besides, the max response in test [17] is 0.134%; in test [18] it was -24.2%; in test [19], -22.9%.
With `C/C=C1/C(=O)C[C@H]2[C@@H]3CCC4=CC(=O)CC[C@]4(C)[C@H]3CC[C@]12C`, in [1], the Potency is > 92 µM. In addition, the Potency result in [2], in test [3], in test [4], in test [5], in [6] and in [9] was “inactive” in each case. Also, the Potency entry in test [13], in test [14], in test [15], in [16] and in test [20] was “inactive” each time. Moreover, the compound was called inactive in test [7], in [8], in test [11] and in test [12]. The max response in test [17] was -2.73%; in test [18], -1.31%.
As for `O=Nc1ccc(Nc2ccccc2)cc1`, the Potency entry in test [3], in test [4], in test [5], in test [6], in [13] and in test [16] was “inactive” each time. Further, the Potency result in test [20] was “inactive”. Moreover, the call in test [7], in test [8], in test [11] and in [12] was inactive. In addition, the caspase-3 activation in [10] was -5.38%. In addition, the max response in test [17] was -0.677% and -6.11%; in test [18], -2.32% and -16.8%. Further, the Potency in test [19] was 39.8 µM (active) and 20 µM (active).
Take `C=CC(=O)OCCCCCCOC(=O)C=C`: the Potency is > 92 µM in [1], 50.1 µM (active) in [14] and 39.8 µM (active) in test [15]. In addition, the Potency result in [2], in test [3], in test [4], in test [5], in test [6] and in test [13] was “inactive” in each case. The Potency result in test [16] and in [20] was “inactive” each time. The result in test [7], in [8], in test [11] and in test [12] was inactive. The max response in test [17] was 0.65% and -0.822%; in [18] it was -16.8% and -7.99%; in test [19], -28.7% and -17.5%.
Regarding `Clc1nc2ccccc2nc1Cl`, in test [1], the Potency was > 92 µM. Further, the Potency result in [2], in test [3], in test [4], in test [5], in test [6] and in test [9] was “inactive” throughout. The Potency entry in test [13], in [14], in [15], in test [16] and in [20] was “inactive” in each case. Moreover, the outcome in test [7], in test [8], in test [11] and in [12] was inactive. Besides, the caspase-3 activation in test [10] was 15.8%. The figures for the max response in test [17], in test [18] and in test [19] were 0.306%, 0.874% and -15.1%, respectively.
